These results are taken from the supplement of paper PMC9262897, “Low-cost anti-mycobacterial drug discovery using engineered E. coli” (Nature Communications, 2022).

Structures are written as SMILES. Where a name gives a salt, the structure may show the parent alone. ± gives the standard deviation of the averaged measurements.

The test system of the experiment is E. coli TESEC Mtb Alr. Description: growth (OD600 after 10 h); higher = more growth (less inhibition). The conditions noted are these: compound 0.1 mM. As for the experimental part:
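TESEC Mtb Alr E. coli, or the Alr+ wild-type control, in 384-well plates with Prestwick library compounds at 0.1 mM and 1% DMSO, across arabinose induction levels of 1E3 to 1E7 nM. Growth is read as OD600 after 10 h at 37 °C in triplicate biological replicates.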

The mark [1] stands for this setting: arabinose 1000 nM, raw OD600 reference: median of DMSO wells 0.294, cell-free background 0.041.
Where [2] appears, read: arabinose 10000 nM, raw OD600 reference: median of DMSO wells 0.264, cell-free background 0.041.
The mark [3] stands for this setting: arabinose 100000 nM, raw OD600 reference: median of DMSO wells 0.201, cell-free background 0.041.
Setting [4] is: arabinose 1000000 nM, raw OD600 reference: median of DMSO wells 0.193, cell-free background 0.041.
Where [5] appears, read: arabinose 10000000 nM, raw OD600 reference: median of DMSO wells 0.146, cell-free background 0.041.

As to `CC(C)(C)NCC(O)c1cc(Cl)c(N)c(Cl)c1` (stereo not given) [Clenbuterol hydrochloride], the growth is, setting by setting: under setting [1], 0.292 ± 0.0084; under setting [2], 0.246 ± 0.005; under setting [3], 0.252 ± 0.011; under setting [4], 0.215 ± 0.005; under setting [5], 0.157 ± 0.0026.
On to `C[N+]1(C)[C@@H]2CC[C@H]1C[C@@H](OC(=O)C(CO)c1ccccc1)C2` (stereo not given in full) [Methylatropine nitrate], for which the growth is, setting by setting: under setting [1], 0.283 ± 0.017; under setting [2], 0.247 ± 0.0037; under setting [3], 0.206 ± 0.0059; under setting [4], 0.2 ± 0.007; under setting [5], 0.14 ± 0.0059.
In the same order, the values of `CC(=O)[C@H]1CC[C@H]2[C@@H]3CC[C@H]4C[C@H](O)CC[C@]4(C)[C@H]3C(=O)C[C@]12C` [Alfaxalone] are 0.162 ± 0.0069, 0.21 ± 0.0045, 0.108 ± 0.0044, 0.101 ± 0.0035 and 0.0965 ± 0.0034.
As to `CCN(C)C(=O)Oc1cccc([C@H](C)N(C)C)c1` [Rivastigmine], the growth was 0.293 ± 0.004 under setting [1]; 0.302 ± 0.0098 under setting [2]; 0.213 ± 0.02 under setting [3]; 0.19 ± 0.021 under setting [4]; 0.156 ± 0.0029 under setting [5].
In the same order, the values of `NCC1(CC(=O)O)CCCCC1` [Gabapentin] are 0.324 ± 0.013, 0.281 ± 0.011, 0.215 ± 0.021, 0.184 ± 0.003 and 0.156 ± 0.0041.
In the same order, the values of `O=C(CCCN1CCC(n2c(=O)[nH]c3ccccc32)CC1)c1ccc(F)cc1` [Benperidol] are 0.269 ± 0.0074, 0.263 ± 0.0054, 0.179 ± 0.036, 0.135 ± 0.0025 and 0.149 ± 0.0063.
Taken in the same sequence, the figures for `CN(C)[C@@H]1C(=O)C(C(N)=O)=C(O)[C@@]2(O)C(=O)C3=C(O)c4c(O)cccc4[C@@](C)(O)[C@H]3C[C@@H]12` [Tetracycline hydrochloride] were 0.0426 ± 0.0035, 0.04053 ± 0.00032, 0.0418 ± 0.0011, 0.04083 ± 0.00025 and 0.0422 ± 0.00068.
Take `CCC1(c2cccc(O)c2)CCCCN(C)C1` (stereo not given) [Meptazinol hydrochloride]: the growth came out at 0.3214 ± 0.0014 under setting [1]; 0.3 ± 0.0084 under setting [2]; 0.192 ± 0.015 under setting [3]; 0.203 ± 0.018 under setting [4]; 0.139 ± 0.0077 under setting [5].
